DRD3 antagonist: qHTS of D3 Dopamine Receptor Antagonist: qHTS | D(3) dopamine receptor (Homo sapiens), P35462 | hit rate 2.5% among 360,000 | max response, negative = inhibition, % | D3R cells, DiscoveRx beta-arrestin luminescence, antagonist mode; hits give low values | AID 652054, 2013; in the data active means max response below about -50%; inconclusive means no clear call, values can overlap the other calls
Target sequence (P35462 whole entry, looked up): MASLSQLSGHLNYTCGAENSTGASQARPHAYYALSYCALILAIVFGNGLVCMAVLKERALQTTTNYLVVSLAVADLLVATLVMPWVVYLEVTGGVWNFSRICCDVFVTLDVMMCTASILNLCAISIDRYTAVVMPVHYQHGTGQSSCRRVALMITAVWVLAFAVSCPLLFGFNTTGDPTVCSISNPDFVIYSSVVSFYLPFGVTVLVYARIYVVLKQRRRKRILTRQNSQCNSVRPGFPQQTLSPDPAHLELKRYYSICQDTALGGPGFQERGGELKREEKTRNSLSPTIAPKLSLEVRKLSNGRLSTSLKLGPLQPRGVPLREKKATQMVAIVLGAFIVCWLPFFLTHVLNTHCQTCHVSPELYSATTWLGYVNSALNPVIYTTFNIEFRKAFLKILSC
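Cells plated overnight at 1500 cells/well, then exposed to library compounds with dopamine controls for 90 minutes at 37 degrees C. DiscoveRx reagent added for 30–60 minutes at room temperature; luminescence read, quantitative HTS format.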
KB-3-1 tox: qHTS assay for MDR1-selective chemotherapeutics: Primary screen using the parental adenocarcinoma cell KB-3-1 | KB-3-1 viability, CellTiter-Glo ATP luminescence, 72 h | Potency, µM (highest dose often 46.1 µM), usual class: cytotoxic | hit rate 1.4% among 400,000 | AID 1347075, 2019; further: nearly all actives have a fitted effect of over 60% in size
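Cells are dispensed, compounds pinned in, plates held at 37 °C for 72 h, then CellTiter-Glo is added and luminescence read after 10 minutes. Cell line: parental KB-3-1 in phenol-red-free DMEM, 10% FBS.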
MCF10A rereplic: A quantitative high throughput screen for small molecules that induce DNA re-replication in MCF 10a normal breast cells. MCF 10A DNA re-replication, Hoechst nuclear intensity, 48 h. Potency, µM (series often up to 46.1 µM), actives largely listed as activators. hit rate 2.9% among 350,000. AID 624296, 2012; further: nearly all actives have a fitted effect of over 50% in size
KB-V1 MDR tox: qHTS assay for MDR1-selective chemotherapeutics: Primary screen using the drug-selected MDR subline cells KB-V1; KB-V1 MDR cells viability, CellTiter-Glo, 72 h; Potency, µM (titrated, usually from 46.1 µM), actives largely listed as cytotoxic; hit rate 3.4% among 400,000; AID 1347076, 2019; further: nearly all actives have a fitted effect of over 60% in size
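Cytotoxicity via CellTiter-Glo luminescence after 72 h compound exposure at 37 degrees C. Cells: drug-selected KB-V1 line, DMEM phenol-red free plus 10% FBS. Compounds tested at multiple concentrations; normalized data fitted to concentration-effect curves.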
SW480 rerep: A quantitative high throughput screen for small molecules that induce DNA re-replication in SW480 colon adenocarcinoma cells | SW480 DNA re-replication, Hoechst DNA content imaging, 48 h | Potency, µM (series often up to 46.1 µM), most hits filed as activators | hit rate 1.8% among 340,000 | AID 624297, 2012; further: nearly all actives have a fitted effect of over 55% in size
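Readout is total intensity of Hoechst-stained nuclei, excited at 405 nm and collected at 500-530 nm. Compound treatment lasted 48 hr at 37 C in 5% CO2 before staining.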
DRD3 agonist: qHTS of D3 Dopamine Receptor Agonist: qHTS | hit rate 0.58% among 410,000 | D(3) dopamine receptor (Homo sapiens), P35462 | D3R DiscoveRx beta-arrestin cells, luminescence, 90 min | max activation, %; in the data active means max activation above about 30%
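Cells at 1500/well, incubated overnight, then treated with pinned compounds (dopamine as control) for 90 min at 37 degrees C. DiscoveRx reagent added for 30 - 60 minutes at room temperature; luminescence read.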
Hits are given with their value; n = inactive; u = inconclusive; x = no result given; ! = a repeat was not active; [ ] = another dose, or the depositor's remark. Hits are enriched below; roughly 8.9% of the tested compounds scored in any of these assays. Unless noted, the call rests on the fitted dose curve; in most records, active means well fitted curve in the direction sought with a large enough effect; inconclusive means small, poorly fitted or top-dose-only effect, or another doubt; inactive means no such curve, though single readings can be large; an effect the other way counts as inactive or inconclusive.

SMILES	DRD3 antagonist	KB-3-1 tox	MCF10A rereplic	KB-V1 MDR tox	SW480 rerep	DRD3 agonist
CCCN(CC1CCCO1)C(=O)c1cc(COc2ccc(F)cc2F)on1 (stereo not drawn)	n	n	n	n	n	n
Nc1c(C(=O)N2CCCC2)sc2nc(-c3ccccc3)ccc12	n	n	18.4µM	n	18.4µM	n
Cc1ccc(Cl)cc1N1CCN(C(=O)c2cc(S(=O)(=O)N3CCCC3)c[nH]2)CC1	x	x	x	x	x	n
Cc1noc(C)c1S(=O)(=O)N1CCC(C(=O)Nc2ccc(OC(F)(F)F)cc2)CC1	n	n	16µM	n	n	n
CCOc1ccc(NC(=O)c2ccc(F)cc2F)cc1	-65	n	n	n	u	n
O=c1c2ccccc2oc2cc(-c3ccc4[nH]ccc4c3)ccc12	n	u	u	n	4.11µM	n
O=C(Nc1ccncc1)c1ccc2ccccc2c1	n	n	n	16µM	n	n
Cc1ccnc(NC(=S)N2CCN(c3cccc(N(C)C)c3)CC2)c1	x	n	x	n	x	x
CC(C)c1nn2c(=O)cc(COC(=O)c3cccc(NC(=O)c4cccs4)c3)nc2s1	x	x	x	x	x	n
COc1ccc(OC)c(N(CC(=O)N2CCN(c3cc(Cl)ccc3C)CC2)S(C)(=O)=O)c1	u	n	n	23µM	n	n
COc1ccc(C2=CC(=O)CC(c3ccc(OC)cc3)C2)cc1 (stereo not drawn)	n	u	n	n	u	n
CC(=O)Nc1ccc(S(=O)(=O)NC2=C(N3CCN(Cc4ccccc4)CC3)C(=O)c3ccccc3C2=O)cc1	u	u	u	18µM!	u	n
Cc1ccc(C)c(S(=O)(=O)N2CCCOC2CNC(=O)C(=O)NCCC2=CCCCC2)c1 (stereo not drawn)	n	n	n	5.17µM	n	n
Cc1cccc(N(C)C(=O)CN(C)S(=O)(=O)c2ccc3[nH]c4c(c3c2)CCCC4)c1	x	n	x	n	x	n
O=c1c2sc3nc(N4CCOCC4)c4c(c3c2ncn1-c1ccccc1)CCCC4	n	n	n	u	n	n
Cc1nc(N2CCCCC2)sc1C(=O)c1ccc(SCCO)c([N+](=O)[O-])c1	n	n	u	14.6µM	n	n
C=Cc1ccc(CSc2nc(-c3ccc(Cl)cc3)nc3c2Cc2c(CO)cnc(C)c2O3)cc1	x	n	x	n	x	n
COc1cc(/C=C2\SC(=S)N(NC(=O)c3ccncc3)C2=O)ccc1O	n	n	n	n	n	n
Nc1n[nH]c(N)c1N=Nc1ccccc1	n	n	n	n	16.4µM	n
CC(=O)c1cccc(NC(=O)C2(C)Cc3c(-c4cccc(C(N)=O)c4)ccnc3O2)c1 (stereo not drawn)	n	n	x	n	x	n
O=C(CSc1nc(N2CCCCC2)nc(N2CCCCC2)n1)N1CCN(c2ccccc2)CC1	n	u	n	16µM	n	n
CN(c1ccccc1)c1ccc(/C=C/[N+](=O)[O-])cc1	n	u	7.31µM	n	20.6µM	n
Cc1ccc(S(=O)(=O)N(C)C)cc1NC(=S)NC(=O)C12CC3CC(CC(C3)C1)C2	n	3.3µM	n	u	n	n
CCOCCCNC(=O)c1ccc(Cn2c(=S)[nH]c3c([nH]c4ccc(OC)cc43)c2=O)cc1	n	n	n	n	u	n
COc1cc2c(cc1OC)C(c1ccc(Cl)cc1)N(c1ccc(C)c(F)c1)C(=O)C2 (stereo not drawn)	x	u	x	u	x	n
SMILES	DRD3 antagonist	KB-3-1 tox	MCF10A rereplic	KB-V1 MDR tox	SW480 rerep	DRD3 agonist
CCN(CC(=O)Nc1c(F)cccc1F)C(=O)CN(C)S(=O)(=O)c1ccc(F)cc1	n	n	n	20.6µM	n	n
O=C(C[n+]1ccc(/C=C/c2ccccc2)cc1)c1ccc2c(c1)OCCO2	n	11.6µM	n	u	u	n
CCOC(=O)CSc1nc2c(sc3cccc(F)c32)c(=O)n1Cc1ccc(OC)cc1	x	n	x	n	x	n
COc1cc(/C=N/N2CCN(c3ccccc3OC)CC2)ccc1O	n	n	n	n	n	n
CCOC(=O)CSc1nnc2c3ccccc3n(CC)c2n1	n	n	u	n	n	n
Cc1ccc2nc(N3C(=O)C(O)=C(C(=O)c4ccc(C)o4)C3c3cccc(O)c3)sc2c1 (stereo not drawn)	n	n	23µM	n	n	n
O=C1CC(=C(c2ccccc2)c2ccccc2)C(=O)N1CCCCN1CCN(c2ccccc2)CC1	n	21µM	u	u	u	n
Brc1cc2c(cc1/C=N/Nc1nc3ccccc3s1)OCO2	n	n	13µM	u	u	n
Cc1ccccc1CN(c1ccc(C(=O)N2CCc3ccccc3C2)cc1)S(C)(=O)=O	n	10µM	u	10µM	n	n
CC(=O)[C@]1(O)Cc2c(O)c3c(c(O)c2[C@@H](O[C@H]2C[C@H](N)[C@H](O)[C@H](C)O2)C1)C(=O)c1c(O)cccc1C3=O	x	x	n	x	n	n
CCN1CCN(Cc2ccc(NC(=O)c3cc(NC(=O)c4cnn(-c5ccccc5)c4N)cc(OC)c3)cc2C(F)(F)F)CC1	n	n	15µM	n	n[9.22 µM]	n
O=C(O)c1cc(/C=C/c2ccc(N3CCOCC3)cc2)nc2ccccc12	n	n	n	10µM	n	n
O=C(CCc1nc2ccccc2c(=O)[nH]1)NNC(=O)c1ccc(Cl)cc1	n	n	n	n	n	n
Cc1cccc(C)c1NC(=S)N(C)CCc1ccccn1	n	n	n	n	n	n
O=C(Cn1c(CO)nc2ccccc21)NCc1ccc2c(c1)OCO2	n	n	n	n	n	n
CCOc1ccc(NC(=O)c2cnn3c2NC(c2ccccc2)=CC3c2cccc(OC)c2OC)cc1 (stereo not drawn)	x	n	x	n	x	n
COc1cccc(N2CCN(C(=O)c3c(C)oc4ncnc(N5CCCCC5)c34)CC2)c1	x	n	x	n	x	n
CCOc1ccc(-c2nnc3sc(-c4ccccc4OC)nn23)cc1	n	n	n	n	n	n
Cc1ccccc1CN1CCN(CC2CC3C=CC2C3)CC1 (stereo not drawn)	-66	n	u	n	n	n
COc1ccc(NC(=O)c2sc3nc4c(c(-c5ccc(OC)cc5)c3c2N)C(=O)CC(C)(C)C4)cc1	x	n	x	n	x	n
Cc1ccc(NC(=O)CN2C(=O)COc3ccc(S(=O)(=O)N4CCOCC4)cc32)c(Cl)c1	x	x	x	x	x	n
Cc1cccc(-n2c(=O)c3c(c4cc(C)ccc4n3C)n(CC(=O)Nc3ccc(C)c(C)c3)c2=O)c1	x	n	x	n	x	n
CCOc1ccccc1C(=O)NC1CCN(Cc2ccccc2)CC1	-73	n	n	u	n	n
Cc1cc(C)nc(SCc2nnc(SCC(N)=O)o2)n1	n	n	n	u	n	n
O=C(NCc1cccc(C(F)(F)F)c1)c1csc([C@@H]2O[C@H](CO)[C@H](O)[C@H](O)[C@H]2O)n1	n	n	x	n	x	n
Cc1ccc(NC(=O)C(C)c2cccc(C(=O)c3ccccc3)c2)cc1O (stereo not drawn)	n	u	u	6.5µM	n	n
CCOc1ccc(NC(=O)CC2C(=O)N(c3ccccc3)C(=O)N2CCc2cccs2)cc1 (stereo not drawn)	n	n	n	5.8µM!	u	n
Cc1nc(-c2ccccn2)sc1C(=O)Nc1ccc(F)cc1	n	u	u	18.4µM	n	n
NC(=O)c1ccccc1OCc1nnc(-c2ccccc2Br)o1	n	n	n	18µM	n	n
O=C(CNc1cccc(C(F)(F)F)c1)N/N=C/c1cccc(Br)c1	n	n	20.6µM	n	n	n

High-throughput results: PubChem BioAssay, National Center for Advancing Translational Sciences (NCATS)
